Bioassay records deposited in PubChem BioAssay by ICCB-Longwood Screening Facility, Harvard Medical School.
Compounds with a hit are over-represented: about 1.4% of the library has one in this group of screens.
Mtb MbtI inh: inhibitors of Mycobacterium tuberculosis siderophore enzyme MbtI; P9WFX0; purified MbtI enzyme, fluorescence intensity read-out; inhibition, % (no concentration beside the values); 100,000 compounds, 0.89% hits; AID 493033; in the data active = inhibition mostly above about 56%, no sharp cut-off; inactive = mostly below about 77%
Target sequence (P9WFX0 whole entry, looked up): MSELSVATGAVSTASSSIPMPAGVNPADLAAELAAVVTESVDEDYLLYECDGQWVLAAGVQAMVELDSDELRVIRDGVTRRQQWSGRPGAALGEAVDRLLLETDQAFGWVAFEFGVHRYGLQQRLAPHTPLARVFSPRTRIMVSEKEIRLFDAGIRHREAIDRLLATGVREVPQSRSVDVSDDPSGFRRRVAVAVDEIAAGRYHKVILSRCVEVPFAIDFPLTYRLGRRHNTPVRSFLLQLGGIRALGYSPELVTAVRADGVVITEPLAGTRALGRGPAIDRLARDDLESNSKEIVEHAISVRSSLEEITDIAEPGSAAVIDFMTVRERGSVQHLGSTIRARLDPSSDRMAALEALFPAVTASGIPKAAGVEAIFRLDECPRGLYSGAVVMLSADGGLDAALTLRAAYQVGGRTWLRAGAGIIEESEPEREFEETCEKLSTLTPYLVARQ
Polio RdRp inh: inhibitors of poliovirus RNA polymerase binding and polymerization | P03300 | poliovirus polymerase elongation, fluorescence polarization; stronger effect = lower value | % elongation, % (compound at 16.7 µg/mL) | 150,000 compounds, 0.66% hits; in the data active = % elongation below about 90%
AID504770: E. coli YBA685 growth inhibition, screen for V. cholerae RctB inhibitors; E. coli YBA685 rctB-dependent plasmid, OD600 growth, 3 h; stronger effect = lower value; z-score (no concentration beside the values); 130,000 compounds, 0.27% hits; in the data active = z-score below about -2, passing the limit was not always enough
MenB inh: inhibitors of Mycobacterium tuberculosis MenB enzyme | P9WNP5 | MenB enzyme assay, absorbance read-out | inhibition, % (test concentration not listed) | 100,000 compounds, 0.43% hits | AID 540299; in the data active = inhibition above about 21%, passing the limit was not always enough
Active calls of the source: *; i = inactive; nt = no result given.

SMILES	Mtb MbtI inh	Polio RdRp inh	AID504770	MenB inh
O=c1[nH]c(-c2ccco2)nc2sc3c(c12)CCCC3	i	103.0	-0.3	nt
CCN1CCOC(CC(=O)Nc2ccccc2C)C1=O (stereo not drawn)	75.4*	105.0	0.8	-6.1
O=C(CSc1nncs1)Nc1ccccc1	52.6	104.0	1.45	4.5
CCc1cc(=O)oc2cc(O)cc(O)c12	-50.5	98.0	0.05	47.4*
CCOC(=O)c1c(NC(=O)c2ccccc2C(=O)O)sc2c1CCCC2	-1.1	100.0	-0.25	4.4
O=C(CC(NCCN1CCOCC1)C(=O)O)Nc1ccc2ccccc2c1 (stereo not drawn)	14.9	102.0	0.85	-6.4
S=C(c1cccs1)N1CCCC1	nt	101.0	0.8	-4.3
c1nc2c3sc4nc(N5CCOCC5)c5c(c4c3ncn2n1)CCC5	0.5	100.0	1.4	28.3*
CC(=O)Nc1cccc(NC(=O)C(=O)NCCc2sc(-c3ccccc3)nc2C)c1	nt	104.0	nt	nt
Cc1cc(C)c(C#N)c(=S)[nH]1	90.3*	101.0	2.4	-19.2
COc1ccc(-c2noc(=O)n2Cc2cccc(C)c2)cc1	-3.9	103.0	0.35	11.3
O=C(O)Cc1ccc(NCc2ccc(Br)cc2)cc1	65.7*	102.0	-0.65	3.8
Clc1ccc(NCCC2=CCCCC2)nn1	6.0	100.0	0.25	33.8*
NC(=O)N/N=C/c1ccc([N+](=O)[O-])o1	10.5	101.0	-3.55*	-1.0
COc1ccc(NC(=O)CN(c2ccc(C)cc2)S(=O)(=O)c2cccs2)cc1OC	nt	103.0	nt	nt
COc1ccccc1-c1cc(C(=O)Nc2sc3c(c2C#N)CCCC3)no1	nt	82.0*	nt	nt
CCn1c(SCC#N)nnc1-c1ccc(S(=O)(=O)N2CCCC2)cc1	8.9	102.0	0.4	14.4
Cc1[nH]n(-c2nc3ccccc3s2)c(=O)c1C1OC(=O)c2ccccc21 (stereo not drawn)	95.4*	93.0	0.4	-35.3
CSc1ncc(/C=C2/C(=O)NC(=O)N(C3CCCCC3)C2=O)cn1	71.0*	100.0	-0.3	-37.6
O=C(O)c1cc(-c2ccc(F)cc2)on1	nt	98.0	-0.8	47.4*
Cc1n[nH]c(=S)n1/N=C\c1ccco1	36.0	90.0*	-0.65	8.2
COc1ccc(OCC2CCNCC2)cc1	-5.7	106.0	0.7	-7.6
COc1ccccc1-n1cc(C(=O)NCC(=O)NCC2COc3ccccc3O2)c2ccccc2c1=O (stereo not drawn)	-9.9	102.0	-0.15	1.8
Cc1cc(Cl)ccc1OCCSc1nnc(-c2cccs2)o1	nt	10.0*	nt	nt
O=C(N/N=C1/CCS(=O)(=O)c2ccc(F)cc21)c1ccccn1	-8.6	90.0*	0	14.6
SMILES	Mtb MbtI inh	Polio RdRp inh	AID504770	MenB inh
CCC1CCCCN1C(=O)c1cc2ccccc2oc1=O (stereo not drawn)	nt	59.0*	-0.85	-7.5
Cc1ccc(S(=O)(=O)c2[nH]c(-c3ccccc3)nc2SCCC(=O)O)cc1	nt	110.0	nt	nt
Cc1ccc(NC2=C(c3ccc(C(F)(F)F)cc3)C(=O)c3ccccc32)cc1C	nt	81.0*	nt	nt
CC(=O)Nc1nc2c(c(-c3ccccc3)c1C#N)CCCCC2	11.9	103.0	-0.35	-14.6
O=C(CCN1C(=O)c2cccnc2Sc2ccccc21)N1CCCCC1	-12.6	101.0	0.2	4.8
COc1cccc(C(=O)CS)c1	86.7*	101.0	2.35	-9.7
O=C(COC(=O)c1cccc(O)c1)c1ccc(F)cc1	-1.7	100.0	-1.15	22.1
O=C(Cn1cnc2ccccc2c1=O)N1CCc2ccccc21	-30.0	106.0	0.65	7.7
Cc1ccccc1Nc1cc2ccccc2c(=O)[nH]1	6.7	nt	-3.95*	nt
Cc1cccc2nc(-c3cc4ccccc4s3)oc(=O)c12	nt	nt	1.35	nt
N#Cc1ccc(COc2ccc(-n3cnnn3)cc2)cc1	-2.3	101.0	-0.25	-20.8
CC(=O)OCCNc1nc(-c2ccccc2)nc2ccccc12	nt	nt	-0.65	nt
COc1ccc(-c2ccc(=O)n(CC(=O)Nc3cc(OC)ccc3OC)n2)cc1	nt	102.0	nt	nt
Cc1ccc(Cl)cc1NC(=O)Nc1cn(CC(C)C)c(=O)c2ccccc12	nt	69.0*	nt	nt
c1ccc2sc(SN3CCOCC3)nc2c1	84.3*	104.0	-0.5	-2.9
O=C(O)C1CSC2c3ccccc3C(=O)N12 (stereo not drawn)	-4.5	101.0	0.05	38.7*
CCCN(CCC)C1=CC(=O)C(C)=C(C)C1=O	-26.3	86.0*	0	-33.7
CCN(CC)C(=O)COc1cccc2ccccc12	9.9	99.0	-0.25	-17.7
COc1cc(Cl)ccc1N=NN1CCOCC1	nt	nt	-3.95*	nt
COc1cc(C(=O)NN)ccc1OC(C)C	-17.4	104.0	-0.1	1.7
N#CCc1ccc(OC(F)F)cc1	-0.1	31.0*	0.15	-14.3
CC(NC(=O)CN1C2CCC1CC(=O)NC2)c1ccccc1 (stereo not drawn)	-0.4	100.0	1.65	28.6*
CCN1CCC(N(Cc2ccco2)C(=O)Nc2cccc(C(F)(F)F)c2)CC1	-13.4	102.0	-0.3	-1.6
O=c1occ(CO)c(O)c1CN1CCCCC1	nt	100.0	-0.05	6.7
Cc1ccc(S(=O)(=O)N2CCCC2C(=O)Nc2nccs2)cc1 (stereo not drawn)	3.3	108.0	2.5	-38.5
SMILES	Mtb MbtI inh	Polio RdRp inh	AID504770	MenB inh
COC(=O)C1=C(C)NC2=C(C(=O)CCC2)C1c1c[nH]c2ccccc12 (stereo not drawn)	nt	nt	-1.1	nt
CO/N=C(/C(=O)N[C@@H]1C(=O)N2C(C(=O)O)=C(COC(C)=O)CS[C@H]12)c1csc(N)n1	-14.9	100.0	-3.15*	4.5
Cc1ccc(NC(=O)Cn2c(=O)nc(-c3ccccc3)c3ccccc32)cc1	nt	114.0	nt	nt
CCn1c(COc2ccc(C)cc2)nnc1SCC(=O)N1CCCc2ccccc21	1.2	99.0	0.95	22.9
COc1ccc(CN)cc1Cn1cccn1	4.8	103.0	-0.85	-2.0
CC(C)c1nnc(NC(=O)C2CCN(C(=O)c3ccco3)CC2)s1	63.8	105.0	2.3	-58.1
CCOC(=O)Cn1c(=O)n(CC2CCCO2)c2nc(-c3cc(OC)ccc3OC)nc(C(N)=O)c21 (stereo not drawn)	nt	104.0	nt	nt
O=c1c(Cl)c(Nc2ccc(F)cc2)cnn1-c1ccccc1	3.3	84.0*	-0.4	2.5
CCOc1ccccc1NC(=O)CCc1c(C)nn(-c2ccc(N3CCOCC3)nn2)c1C	nt	101.0	nt	nt
COCc1nnc(NC(=O)C2CCN(C(=O)c3ccco3)CC2)s1	92.3*	93.0	0.7	-2.1
CCc1ccc(S(=O)(=O)/N=C2\C=CC(=O)c3ccccc32)cc1	64.1	74.0*	1.65	-41.1
CCOC(=O)c1c(C)oc2nc(COC(=O)c3cc(-c4ccc(Cl)cc4)nc4ccccc34)nc(N)c12	-9.6	105.0	-4.65*	-22.6
